# HT1080-NT tox – kills 2HG-producing HT-1080-NT fibrosarcoma cells. HT-1080-NT fibrosarcoma viability, CellTiter-Glo ATP luminescence, 48 h. Potency, µM (top dose mostly 46.1 µM), inactives show at the highest dose activity, negative = less viability, most hits filed as cytotoxic. actives 1.6% (n = 360,000). AID 686970;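 also: NT is the 2HG producing partner of a matched IDH1 knockdown line; 0% = DMSO-treated cells and -100% = media-only wells without cells; nearly all actives have a fitted effect of over 55% in size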
#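 HT-1080-NT fibrosarcoma cells (2HG-overproducing), 750 cells/well in RPMI with 5% FBS, dosed after 2 h and incubated 48 h at 37C. CellTiter-Glo luminescence normalized to DMSO and no-cell wells; concentration-response curves fitted and classed.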
# TGFb SMAD3 inh – blocks TGF-b signaling. actives 1.2% (n = 410,000). AID 588855. Potency, µM (doses to about 46.1 µM), for the others: at the highest dose activity, negative = inhibition, most hits filed as inhibitors. HepG2 CAGA-GFP TGF-b/SMAD3 reporter, GFP fluorescence, 18 h; TGF-beta stimulated, 500 pg/mL final; also: % is scaled to controls: 0 for no effect and ±100 for the full control effect; nearly all actives have a fitted effect of over 65% in size
#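 First, reporter cells (HEPG2 CAGA-GFP) rested 2 h at 37 degrees C. Next, compounds were pinned in and TGF-beta added to 500 pg/mL final. After 18 h, GFP was imaged per cell and summed per well.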
# TDP1 cell noCPT – qHTS for Inhibitors of human tyrosyl-DNA phosphodiesterase 1 (TDP1): qHTS in cells in absence of CPT | DT40 Tdp1-/- hTDP1 cells, no CPT, ATP luminescence, 48 h | Potency, µM (top dose mostly 46.2 µM), for the others: at the top dose activity change, negative = growth inhibition, hits mostly inhibitors | actives 15% (n = 420,000) | AID 686978, 2013; also: % is scaled to controls: 0 for no effect and ±100 for the full control effect; nearly all actives have a fitted effect of over 55% in size
#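 DT40 Tdp1-/-;hTDP1 cells, no CPT (DMSO vehicle only), 400 cells/well; compounds pin-transferred; ≥48 hr, 37 °C; CellTiter-Glo 30 min RT dark, luminescence read.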
# DT40 TDP1 CPT – growth inhibition of DT40 Tdp1-/-;hTDP1 cells with camptothecin (screen for TDP1 inhibitors) | chicken DT40 Tdp1-/-;hTDP1 cells + 20 nM CPT, ATP luminescence, 48 h | AID 686979 | actives 12% (n = 420,000) | Potency, µM (series often up to 46.2 µM), for the others: at the top dose activity change, negative = growth inhibition, most hits filed as inhibitors; also: % is scaled to controls: 0 for no effect and ±100 for the full control effect; nearly all actives have a fitted effect of over 55% in size
#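 Cell growth measured by CellTiter-Glo luminescence after a minimum 48 h, 37 C compound exposure with 20 nM CPT in Tdp1-knockout DT40 cells stably expressing hTDP1, seeded 400/well; qHTS titration format.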
# HT1080 IDH1KD tx – HT-1080 IDH1 knockdown cell toxicity (counter line); HT-1080 IDH1 knockdown viability, ATP luminescence, 48 h; Potency, µM (doses to about 46.1 µM), inactives show at the top dose activity, negative = toxicity, most hits filed as cytotoxic; actives 2% (n = 360,000);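 also: 0% = DMSO wells and -100% = cell-free medium wells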
#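 Using the IDH1-knockdown HT-1080 line run in the same batch and compound series as the NT line, viability after 48 h at 37 °C was determined by CellTiter-Glo luminescence and expressed as % activity.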
# HepG2 tox – HepG2 cytotoxicity, counter-screen for TGF-b inhibitors; HepG2 CAGA-GFP viability, ATP luminescence, 18 h; actives 0.76% (n = 410,000); AID 588856; Potency, µM (series often up to 46.1 µM), without a hit: at the highest dose activity change, negative = cytotoxicity, most hits filed as cytotoxic
#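 CellTiter-Glo luminescence gave cytotoxicity after 18 hours at 37 degrees C. The cells were HepG2 CAGA-GFP in 1% FBS DMEM, stimulated with 500 pg/mL TGF-beta after compound addition. %Activity was normalised to no-cell wells (complete cell-killing) and DMSO (no toxicity), and curves were fitted and classified.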
# Active calls of the source: *; ? = inconclusive; / = no result shown; [ ] = remark or other dose. Only some compounds are listed: those with a hit (about 17% of all), similar ones and a draw of the others. Calls follow the shape of the dose curve; as a rule, active = well fitted curve in the direction sought with a large enough effect; inconclusive = small, poorly fitted or top-dose-only effect, or another doubt; inactive = no such curve, though single readings can be large; an effect the other way counts as inactive or inconclusive. Potency is read from the fitted curve at half-maximal effect.
SMILES,HT1080-NT tox,TGFb SMAD3 inh,TDP1 cell noCPT,DT40 TDP1 CPT,HT1080 IDH1KD tx,HepG2 tox
CCOC(=O)Cc1csc(NC(=O)c2c(O)c3c(n(CC(C)C)c2=O)CCCC3)n1,?,-26%,?,21µM*,11%,-27%
C=C(C)COc1ccc(-c2[nH]ncc2Oc2ccccc2OCC)c(O)c1,?,?,-23%,?,26µM*,-89%
Cc1ccc2nc(N3CCN(c4ccc(F)cc4)CC3)c3nnnn3c2c1,/,-1%,15µM*,7.3µM*,/,-3%
Cc1cccc(N2CCN(c3ncnc4onc(C)c34)CC2C)c1 (stereo not drawn),/,-25%,2.3µM*,4.6µM*,/,-6%
Cc1c(Cl)cccc1-n1ncc(C(=O)N2CCN(c3ncccn3)CC2)c1C1CCN(C(=O)OC(C)(C)C)CC1,/,-15%,?,?,/,-20%
Cc1sc(NC(=O)c2ccco2)c(C(c2ccncc2)N2CCOCC2)c1C (stereo not drawn),7%,-13%,?,-27%,-12%,-41%
O=C(NCc1ccccc1)c1ccc(C(=O)NCc2ccccc2)cc1,8%,0%,3%,-4%,5%,5%
CCC(C(=O)OC)n1cnc2c(nnn2-c2ccc(F)cc2)c1=O (stereo not drawn),2%,-6%,-3%,-4%,4%,2%
CN1C(=O)c2cccc3c(Cl)ccc(c23)C1=O,2%,0%,-22%,-6%,8%[9.24 µM],-23%
Cc1ccc(NS(=O)(=O)c2ccc3c(c2)CCCN3C(=O)C2CCC2)cc1Cl,/,?,23µM*,?,/,-23%
CC(=O)c1cc(CCC(=O)NC2CCCCCC2)oc1C,10%,-1%,-2%,0%,15%,-13%
CCOC(=O)c1sc2nc(C)nc(N3CCN(S(=O)(=O)c4ccccc4)CC3)c2c1C,2%,0%,6.5µM*,8.2µM*,3%,0%
CCCNc1nc(-c2ccccc2)c(C(=O)OCC)cc1C#N,?,-47%,2.9µM*,2.9µM*,?,5%
NC(=O)c1ccccc1NC(=O)Nc1cccc(Cl)c1Cl,-15%,-11%,9.2µM*,5.8µM*,-1%,-7%
COc1cccc(CNC(=O)CCc2c(C)nc3c4c(C)cc(C)nc4nn3c2C)c1,/,/,23µM*,?,/,-8%
C=CCOC(=O)C(C#N)c1nc2ccccc2nc1N1CCN(Cc2ccccc2)CC1 (stereo not drawn),1%,0%,23µM*,?,0%,6%
C/C(Cl)=C\Cn1c(Nc2ccccc2)nc2c1c(=O)n(C)c(=O)n2C,0%,12%,?,11µM*,2%,-24%
CCc1ccccc1NC(=O)C1=CN2CCS(=O)(=O)N=C2C=C1,7%,7%,-18%,3%,8%,-1%
CC(=O)c1cccc(NC(=O)C2(C)Cc3c(-c4cccc(C(F)(F)F)c4)ccnc3O2)c1 (stereo not drawn),?,?,23µM*,16µM*,?,-47%
CCN(CC)c1ncnc2c1cnn2-c1cc(Cl)ccc1C,/,-10%,21µM*,21µM*,/,-9%
Cn1ccnc1SCC(=O)Nc1nc2c(F)c(F)c(F)cc2s1,11%,26%,?,?,7%,4%
COc1cc(NC(=O)C(c2ccccc2)c2ccccc2)c(C(=O)O)cc1OC,0%,25%,9%,-3%,1%,25%
CCOC(=O)c1ccc(S(=O)(=O)N2CCC(C(=O)O)CC2)cc1,1%,5%,-10%,-7%,-6%,-3%
O=C(/C=C/c1cccc([N+](=O)[O-])c1)N1CCN(Cc2ccc3c(c2)OCO3)CC1,3%,17%,?,?,1%,1%
COc1ccc(CCC(=O)NNC(=S)Nc2cccc(C(C)=O)c2)cc1,-2%,-3%,-3%,10%,?,9%
SMILES,HT1080-NT tox,TGFb SMAD3 inh,TDP1 cell noCPT,DT40 TDP1 CPT,HT1080 IDH1KD tx,HepG2 tox
CC(NC(=O)c1ccco1)c1nc(-c2ccc(C(C)(C)C)cc2)no1 (stereo not drawn),?,-3%,21µM*,21µM*,-24%,-2%
CCc1ccccc1NC(=O)C(=O)NCC(c1cccnc1)N1CCc2ccccc21 (stereo not drawn),/,?,21µM*,?,/,-17%
COc1cc2c(cc1NC(=O)CN(C)Cc1nc3ccccc3c(=O)[nH]1)oc1ccccc12,-12%,-13%,23µM*,18µM*,-18%,-36%
CS(=O)(=O)c1ccc(C(=O)Nc2ccc(N3CCOCC3)cc2)c(Cl)c1,12%,8%,?,4%,10%,3%
CSc1cccc(NC(=O)N2CCc3ccc(NC(=O)c4ccccn4)cc3C2)c1,?,?,13µM*,?,-19%,-32%
CC(CNC(=O)Cn1ccc2cc(S(=O)(=O)N3CCCCCC3)ccc21)c1ccccc1 (stereo not drawn),/,-19%,?,16µM*,/,22%
N#Cc1c2n(c3c(=O)n(Cc4ccccc4Cl)cnc13)CCCCC2,-5%,0%,?,18µM*,-19%,-2%
CSCCC(C(=O)NCc1ccccc1)n1c(C2CCN(C(C)=O)CC2)nc2ccccc21 (stereo not drawn),13%,/,?,?,17%,/
CCOc1cccc(NC(=O)c2sc3nc(-c4ccc(F)cc4)ccc3c2N)c1,/,1%,?,-24%,/,-19%
CN(C)S(=O)(=O)c1cccc(NC(=O)CNc2cccc(S(=O)(=O)N3CCCCC3)c2)c1,-11%,-9%,21µM*,?,-16%,-27%
COc1ccc(C(=O)NCC(c2cccnc2)N2CCN(c3ccccc3)CC2)cc1OC (stereo not drawn),0%,-6%,-21%,?,-8%,-10%
Cc1cccc(N2CCN(c3ncnc4onc(C)c34)CC2)c1C,/,25%,?,?,/,-12%
COc1cccc(/C=C/c2nccc3ccccc23)c1OC,/,3%,16µM*,?,/,-8%
COCCOC(=O)c1c(C)oc2ccc(NS(=O)(=O)c3ccc(F)cc3)cc12,16%,?,-23%,?,-1%,-21%
